# In the library only some 19% were active in any assay of this set; here they are far more common.
# HT1080 IDH1KD tx – kills HT-1080 cells with IDH1 knockdown | AID 686971 | HT-1080 IDH1 knockdown viability, ATP luminescence, 48 h | Potency, µM (doses to about 46.1 µM), for inactives: at the top dose activity, negative = toxicity, hits mostly cytotoxic | 2% of 360,000 active;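 also: 0% = DMSO wells and -100% = cell-free medium wells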
#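 Cytotoxicity counter-line: IDH1KD HT-1080, 48 h, CellTiter-Glo. Curves classed by r2, magnitude and activity.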
# HT1080NT lethal – kills 2HG-producing HT-1080-NT fibrosarcoma cells; 1.6% of 360,000 active; HT-1080-NT fibrosarcoma viability, CellTiter-Glo ATP luminescence, 48 h; Potency, µM (series often up to 46.1 µM), inactives show at the highest dose activity, negative = less viability, actives largely listed as cytotoxic; AID 686970;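 also: NT is the 2HG producing partner of a matched IDH1 knockdown line; 0% = DMSO-treated cells and -100% = media-only wells without cells; nearly all actives have a fitted effect of over 55% in size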
#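 750 cells/well, RPMI + 5% FBS; 2 h settle, compound pin-transfer, 48 h at 37 degrees C. CellTiter-Glo 10 min RT, luminescence. Normalized to DMSO and media-only wells.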
# TDP1 cell CPT – growth inhibition of DT40 Tdp1-/-;hTDP1 cells with camptothecin (screen for TDP1 inhibitors) | chicken DT40 Tdp1-/-;hTDP1 cells + 20 nM CPT, ATP luminescence, 48 h | Potency, µM (doses to about 46.2 µM), inactives show top-dose activity change, negative = growth inhibition, usual class: inhibitors | 12% of 420,000 active | AID 686979; also: nearly all actives have a fitted effect of over 55% in size
#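 Chicken DT40 Tdp1-/- cells complemented with human TDP1, 400 cells/well, exposed to compounds plus 20 nM camptothecin for at least 48 h at 37 C; viability read as ATP content by CellTiter-Glo luminescence.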
# KB-3-1 cytotox – kills parental KB-3-1 adenocarcinoma cells | KB-3-1 viability, CellTiter-Glo ATP luminescence, 72 h | Potency, µM (highest dose often 46.1 µM), actives largely listed as cytotoxic | 1.4% of 400,000 active; also: nearly all actives have a fitted effect of over 60% in size
#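 Multi-concentration cytotoxicity screen in KB-3-1 cells grown in DMEM lacking phenol red with 10% FBS. After 72 h at 37 °C with compound, ATP-dependent luminescence was recorded.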
# KB-V1 MDR tox – kills drug-selected multidrug resistant KB-V1 cells | KB-V1 MDR cells viability, CellTiter-Glo, 72 h | Potency, µM (titrated, usually from 46.1 µM), hits mostly cytotoxic | 3.4% of 400,000 active | AID 1347076; also: nearly all actives have a fitted effect of over 60% in size
#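 In this primary screen, KB-V1 cells overexpressing P-gp are incubated with library compounds (lowest to highest concentration) for 72 h at 37 degrees C before a luminescent ATP viability read.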
# DT40 TDP1 no CPT – qHTS for Inhibitors of human tyrosyl-DNA phosphodiesterase 1 (TDP1): qHTS in cells in absence of CPT; 15% of 420,000 active; AID 686978, 2013; DT40 Tdp1-/- hTDP1 cells, no CPT, ATP luminescence, 48 h; Potency, µM (series often up to 46.2 µM), for inactives: at the top dose activity change, negative = growth inhibition, actives largely listed as inhibitors; also: nearly all actives have a fitted effect of over 55% in size
#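 Compound effects on proliferation are scored in DT40 Tdp1-/-;hTDP1 cells in the absence of CPT. ATP levels (CellTiter-Glo luminescence) are recorded after a ≥48 hr, 37 °C incubation.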
# * marks the source's active call; other numbers are inactive results; i = inactive; ? = inconclusive; nt = no result given; [ ] = another dose, or the depositor's remark. Calls follow the shape of the dose curve; as a rule, active = well fitted curve in the direction sought with a large enough effect; inconclusive = small, poorly fitted or top-dose-only effect, or another doubt; inactive = no such curve, though single readings can be large; an effect the other way counts as inactive or inconclusive. Unless noted, % is scaled to controls: 0 for no effect and ±100 for the full control effect; potency is read from the fitted curve at half-maximal effect.
SMILES,HT1080 IDH1KD tx,HT1080NT lethal,TDP1 cell CPT,KB-3-1 cytotox,KB-V1 MDR tox,DT40 TDP1 no CPT
COc1cccc(NC(=O)CN(C)C(=O)c2cc(-c3ccccc3)nc3ccccc23)c1,-15%,-14%,?,i,?,?
COc1ccccc1N(Cc1ccccc1)S(=O)(=O)c1cccc(C(=O)Nc2cc(C)ccn2)c1,?,-24%,?,16µM*,i,26µM*
Cc1ccc(NC(=S)NNC(=O)CCn2cc(C)cn2)cc1,6.3µM*,2.8µM*,-1%,i,?,-10%
O=C(Nc1ncc(Cc2cccc(Cl)c2)s1)c1ccc([N+](=O)[O-])cc1,?,-21%,?,?,?,8.2µM*
O=C(NC(=S)N1CCN(C/C=C/c2ccccc2)CC1)c1cccnc1,0%,-5%,-2%,i,i,5%
COc1ccccc1C(=O)C1CCCN(C(=O)c2ccc(Cl)cc2)C1 (stereo not drawn),0%,0%,?,i,?,16µM*
Cc1ccnc(NC(=O)C2CCN(S(=O)(=O)c3ccc(Cl)c(C(F)(F)F)c3)CC2)c1,16%,-5%,?,i,?,?
Cc1ccc(NC(=O)CCNC(=O)c2ccc(Br)cc2)cc1S(=O)(=O)N1CCCCCC1,-7%,-8%,?,?,21µM*,16µM*
COc1ccc(C(=O)CC(=O)c2ccc(F)cc2)cc1,-1%,5%,-22%,i,i,?
O=C(CSc1nnc(NC(=O)c2ccc(S(=O)(=O)N3CCOCC3)cc2)s1)Nc1ccccc1C(F)(F)F,0%,0%,-4%,i,i,?
COC(=O)c1ccc(C23CC4(C2)[C@H](CN(CC2CCCCC2)[C@@H]4c2ccccc2)C3c2ccc(Cl)nc2)cc1 (stereo partly drawn),-1%,-5%,?,i,i,?
O=C(NC12CC3CC(CC(C3)C1)C2)N1CCC(O)(c2ccc3c(c2)OCO3)CC1,9%,-4%,7.3µM*,i,i,15µM*
O=C(Nc1cccc(-c2ccc(N3CCCCC3)nn2)c1)c1ccc(Br)o1,-13%,-12%,21µM*,i,?,12µM*
Cc1ccc(C)c(N)c1,-1%,21%,-16%,i,i,2%
CCc1cc2c(=O)n(Cc3ccco3)c(SCC(=O)NCC3CCCO3)nc2s1 (stereo not drawn),-7%,-30%,15µM*,?,2.6µM*,16µM*
Cc1cccc(NCCC(=O)c2ccc([N+](=O)[O-])cc2)c1C,-7%,-10%,4.6µM*,i,i,?
CCOC(=O)N1CCC(NC(=O)C2CCCN(Cc3nc(-c4ccc(CC)cc4)oc3C)C2)CC1 (stereo not drawn),-7%,-14%,2.9µM*,i,i,1.5µM*
CCCS(=O)(=O)NC(=O)C1(C)CCCN(C(=O)c2ccc3c(c2)OCO3)C1 (stereo not drawn),0%,27%,?,i,i,-1%
Cc1cccc(CN2CCC(C(=O)Nc3cccc(-c4cscn4)c3)CC2)n1,-5%,-5%,?,i,i,23µM*
C/C(=N/Nc1ccc(F)cc1)c1ccc(Cl)s1,23%,10%,-2%,i,i,0%
Cc1cc(O)c(C(C)C)cc1NC(=S)Nc1cc(C(C)C)c(O)cc1C,-16%,1%,?,?,?,?
CCCN1CCCc2cc(CN(CCCN3CCOCC3)C(=O)Nc3ccc(CC)cc3)ccc21,nt,nt,23µM*,i,i,21µM*
COc1cccc(OCc2ccc(Cn3nc(NC(=O)NCCc4ccc(OC)c(OC)c4)c4ccccc43)cc2)c1,2%,4%,-28%,i,i,?
CC(N)c1csc(Nc2cc(Oc3ccccc3)ncn2)n1 (stereo not drawn),-22%,?,?,i,i,0.041µM*
C[C@@]12C(=O)N(Cc3ccco3)CC(=O)N1[C@H]1c3cc(Cl)ccc3OC[C@@H]1[C@@H]2c1ccccc1,-9%,-12%,?,i,i,?
SMILES,HT1080 IDH1KD tx,HT1080NT lethal,TDP1 cell CPT,KB-3-1 cytotox,KB-V1 MDR tox,DT40 TDP1 no CPT
Cc1ccccc1OCCC(=O)OCC(=O)Nc1ccc(N2CCOCC2)cc1,-27%,1%,16µM*,i,i,?
CCOC(=O)N1CCC(NC(=O)C2CCN(Cc3nc(-c4ccc(CC)cc4)oc3C)CC2)CC1,-3%,24%,?,i,i,?
CN1CCN(S(=O)(=O)c2cccc(C(=O)Nc3ccccc3N3CCCCC3)c2)CC1,0%,1%,?,i,?,?
COc1cc2c(C(=O)N3CCN(c4cc(Cl)ccc4C)CC3)cn(CC(C)C)c(=O)c2cc1OC,nt,nt,?,?,i,-18%
Cc1nc2ccccc2n1CC(=O)NC(C)C1CC2CCC1C2 (stereo not drawn),-29%,-2%,1.5µM*,?,?,0.92µM*
Cc1ccc(OCC(=O)Nc2cc(C(=O)O)cc(C(=O)O)c2)cc1C,5%,11%,6.5µM*,i,i,?
CC(C)CCn1nc(C(=O)OCC(=O)NC(C)c2ccccc2)c2ccccc2c1=O (stereo not drawn),12%,1%,-4%,i,i,-19%
Fc1ccc(/C=C\c2nccc3c2[nH]c2ccccc23)cc1,23µM*,?,?,i,i,?
O=C(/C=C/[C@H]1O[C@@H](n2ccc(=O)[nH]c2=O)[C@H](O)[C@@H]1O)NCc1ccco1,25%,20%,-2%,i,i,-2%
CSc1ccc(/C=C(\C#N)C(=O)NC2CCCCC2)cc1,5%,3%,?,i,i,21µM*
CCOc1ccc(CCNC(=O)CCOc2cc(C)ccc2C)cc1OCC,-8%,-9%,?,i,?,18µM*
CCOc1cc(N2CCOCC2)c(OCC)cc1NC(=O)c1cccc(N(C)C)c1,-12%,-9%,?,i,i,21µM*
CCCCC[C@@H](/C=C/C1C(=O)C=C[C@H]1C/C=C\CCCC(=O)OC)OC(C)=O (stereo partly drawn),?,?,9.2µM*,?,?,6.5µM*
COc1cc(OC)c(OC)cc1CNCCSc1nnnn1C,17%,22%,-15%,i,i,-2%
Cc1cccc(N=[N+]([O-])c2cccc(C)n2)n1,-11%,-10%,-12%,i,i,-22%
Cc1nn(C(C)(C)C)c(OC(=O)c2ccc3c(c2)OCO3)c1Sc1ccccc1,?,-23%,?,i,i,-25%

# Bioassay records: PubChem BioAssay, National Center for Advancing Translational Sciences (NCATS)
